# High-throughput results deposited in PubChem BioAssay by several laboratories.
# AI-2 QS modul = Vibrio harveyi AI-2 quorum sensing modulation | activity change, % at 7.5 µM | AID 2094 | 0.4% of 300,000 active | Vibrio harveyi JMH597 AI-2 luminescence/OD600 ratio, 9 h; stronger effect = lower value; strain lacks LuxN and CqsS sensors; 0 = neutral-control median; in the data active = activity change below about -75%, passing the limit was not always enough; inconclusive = no clear call, values can overlap the other calls;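 note: luminescence divided by OD600 gain over 9 h not by final OD600 alone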
# ARNT-TACC3 inh = disrupts binding between human ARNT and TACC3. AID 623870. inhibition, % at 9.99 µM. AlphaScreen His-ARNT PAS-B/GST-TACC3 binding, luminescence; TACC3 fragment carries E629A point mutation. Q9Y6A5. 0.66% of 390,000 active;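 active = mean inhibition of replicates at least 50% and at least half of replicates each reaching 50%; inconclusive = half or more replicates reach 50% but mean below 50%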;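 note: 0% = complete ARNT plus TACC3 wells and 100% = ARNT alone without TACC3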
# sPLA2-III inh = Inhibits HGIII-sPLA2 liposome hydrolysis, primary screen | Q9NZ20 | QFRET BODIPY PC-A2 liposome hydrolysis, fluorescence | inhibition, % at 12.2 µM | 0.56% of 370,000 active;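 active = inhibition above mean plus 3 SD of compounds lying within the high and low control bounds, cut at about 19% in these data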;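 note: 0% = median of test compound wells and 100% = no enzyme DMSO wells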
# Rin1 Abl inh = inhibitors of human Rin1-Abl protein interaction | P00519+Q13671 | TR-FRET Rin1/Abl binding, biochemical | inhibition, % at 7.35 µM | 0.4% of 360,000 active; in the data active = inhibition above about 5%, passing the limit was not always enough
# Target sequence (P00519 whole entry, looked up): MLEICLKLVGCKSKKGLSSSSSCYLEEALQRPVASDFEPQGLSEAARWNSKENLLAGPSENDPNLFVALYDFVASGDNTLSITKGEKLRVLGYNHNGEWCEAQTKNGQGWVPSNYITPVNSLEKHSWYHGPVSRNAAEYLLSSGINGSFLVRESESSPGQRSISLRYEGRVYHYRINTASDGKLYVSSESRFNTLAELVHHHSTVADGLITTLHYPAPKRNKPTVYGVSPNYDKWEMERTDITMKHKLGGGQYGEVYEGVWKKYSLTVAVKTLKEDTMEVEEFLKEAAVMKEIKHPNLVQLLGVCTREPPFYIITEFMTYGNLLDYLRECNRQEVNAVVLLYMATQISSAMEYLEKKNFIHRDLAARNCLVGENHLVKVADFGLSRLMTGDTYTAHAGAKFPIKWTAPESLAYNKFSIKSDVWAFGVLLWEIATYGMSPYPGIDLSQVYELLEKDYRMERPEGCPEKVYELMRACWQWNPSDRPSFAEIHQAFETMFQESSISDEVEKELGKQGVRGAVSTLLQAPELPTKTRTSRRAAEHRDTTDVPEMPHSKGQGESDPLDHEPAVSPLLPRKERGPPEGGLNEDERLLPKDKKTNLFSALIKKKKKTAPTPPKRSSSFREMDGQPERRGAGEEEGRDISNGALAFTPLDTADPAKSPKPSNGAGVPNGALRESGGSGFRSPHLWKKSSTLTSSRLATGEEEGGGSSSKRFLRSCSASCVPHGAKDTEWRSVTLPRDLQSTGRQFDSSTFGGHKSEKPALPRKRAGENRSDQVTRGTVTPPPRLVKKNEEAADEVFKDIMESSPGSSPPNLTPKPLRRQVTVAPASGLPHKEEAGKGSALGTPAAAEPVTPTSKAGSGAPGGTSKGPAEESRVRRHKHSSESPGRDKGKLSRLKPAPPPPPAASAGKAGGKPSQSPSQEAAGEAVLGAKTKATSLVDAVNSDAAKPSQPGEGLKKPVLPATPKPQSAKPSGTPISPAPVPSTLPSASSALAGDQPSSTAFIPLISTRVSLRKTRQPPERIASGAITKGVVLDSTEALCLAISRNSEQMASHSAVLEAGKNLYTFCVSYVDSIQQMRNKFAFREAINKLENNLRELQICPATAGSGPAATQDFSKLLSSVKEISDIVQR
# Target sequence (Q13671 whole entry, looked up): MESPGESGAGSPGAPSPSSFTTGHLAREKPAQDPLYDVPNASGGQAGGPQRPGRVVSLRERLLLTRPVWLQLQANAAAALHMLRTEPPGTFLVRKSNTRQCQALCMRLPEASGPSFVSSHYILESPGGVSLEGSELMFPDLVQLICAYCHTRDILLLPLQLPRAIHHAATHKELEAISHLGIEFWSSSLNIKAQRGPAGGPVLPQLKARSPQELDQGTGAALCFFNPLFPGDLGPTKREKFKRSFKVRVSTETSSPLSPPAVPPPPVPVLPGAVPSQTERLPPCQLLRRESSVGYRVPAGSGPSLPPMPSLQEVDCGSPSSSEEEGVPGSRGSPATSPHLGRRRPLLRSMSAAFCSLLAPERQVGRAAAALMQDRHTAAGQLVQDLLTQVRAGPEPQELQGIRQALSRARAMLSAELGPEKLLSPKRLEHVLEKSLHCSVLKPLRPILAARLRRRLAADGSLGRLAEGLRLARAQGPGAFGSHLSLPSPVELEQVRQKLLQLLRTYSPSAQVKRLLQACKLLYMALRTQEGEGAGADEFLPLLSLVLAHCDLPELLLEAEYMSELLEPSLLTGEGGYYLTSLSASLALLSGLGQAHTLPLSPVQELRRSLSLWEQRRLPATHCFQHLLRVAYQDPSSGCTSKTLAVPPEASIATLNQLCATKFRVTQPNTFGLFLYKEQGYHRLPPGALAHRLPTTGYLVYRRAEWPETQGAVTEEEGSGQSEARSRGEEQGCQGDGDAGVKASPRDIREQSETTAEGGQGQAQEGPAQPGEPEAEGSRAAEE
# hGIII sPLA2 conf = human GIII-sPLA2 inhibition, confirmation; shares compounds with sPLA2-III inh; recombinant hGIII-sPLA2, BODIPY PC-A2 QFRET fluorescence; inhibition, % at 12.2 µM; 34% of 2,000 active;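 active = mean inhibition across triplicates above the hit cutoff set in the earlier primary screen, cut at about 19% in these data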;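 note: 0% = enzyme with DMSO and 100% = DMSO wells lacking enzyme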
# BODIPY interf = 535nm fluorescence interference, HGIII-sPLA2 counter-screen; shares compounds with sPLA2-III inh; BODIPY FL product fluorescence interference, QFRET; 8.5% of 2,000 active; AID 743282; inhibition, % at 12.2 µM;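 active = average inhibition above the solvent-only control mean plus 3 SD, cut at about 6% in these data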;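 note: 0% = DMSO with substrate plus product and 100% = DMSO with substrate alone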
# 535nm interf DR = 535nm optical interference dose response, HGIII-sPLA2 counter-screen; shares compounds with sPLA2-III inh; BODIPY FL product fluorescence interference, cell-free; IC50, µM; 240 tested, under 10 active; AID 743455;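 active = IC50 at or below 10 µM; inactive = IC50 above 10 µM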
# Starred values were filed as active, the others as inactive; ? = inconclusive; / = not tested or not shown; ! = a repeat was not active. An excerpt weighted towards active compounds, which were near 1.5% of everything screened.
SMILES,AI-2 QS modul,ARNT-TACC3 inh,sPLA2-III inh,Rin1 Abl inh,hGIII sPLA2 conf,BODIPY interf,others
Cc1nnsc1C(=O)N/N=C/c1ccc2ccccc2c1O,1,8,38*,-2,21*,2,
NC(N)=NS(=O)(=O)c1ccc(NC(=S)NC(=O)/C=C/c2ccc(F)cc2)cc1,3,3,22*,3,4,-5,
CN(C)c1ccc(N=Cc2nc(-c3ccccc3)oc2OC(=O)c2cccc(Cl)c2)cc1,10,-14,22*,-2,8,-4,
COCC(=O)Nc1ccc2c(c1)C(=O)N(C)C[C@H](OC)[C@H](C)CN(C(=O)NC(C)C)[C@@H](C)CO2,/,-3,/,/,/,/,
C[C@@H]1CN([C@H](C)CO)C(=O)c2cc(-c3ccc(C#N)cc3)cnc2O[C@H]1CN(C)C(=O)Nc1ccc(C(F)(F)F)cc1,/,-3,/,/,/,/,
NC(=N\N=Cc1ccccc1)/C(N)=N/N=Cc1ccccc1,/,/,14,1,/,/,
O=[N+]([O-])C1=CC=C2C(=NC3(CCCCC3)N2O)C1=NC1CCCCC1,29,10,19*,2,25*,-3,
O=C(COc1ncnc2ccccc12)Nc1cccc(S(=O)(=O)N2CCOCC2)c1,-25,/,-3,-1,/,/,
CCCCC(=O)NC(c1ccccc1Cl)c1ccc2cccnc2c1O (stereo not drawn),-27,6,28*,0,25*,-5,
Cc1noc(C)c1NC(=O)N(C)C[C@H]1OCCCC[C@@H](C)Oc2ccc(NC(=O)c3ccccc3)cc2C(=O)N([C@@H](C)CO)C[C@H]1C,/,3,/,/,/,/,
C/C=C/c1ccc([C@@H]2[C@H](CO)N[C@H]2CN(CC)C(=O)CN2CCOCC2)cc1,/,-8,/,/,/,/,
C[C@H](CO)N1C[C@H](C)[C@H](CN(C)C(=O)Nc2ccc(F)cc2)Oc2c(NS(C)(=O)=O)cccc2C1=O,/,-6,/,/,/,/,
Oc1ccccc1N=Nc1ccccc1O,25,/,36*,2,36*,5,535nm interf DR=>122
COC(=O)[C@]12C[C@H](CC(=O)N3CCOCC3)C(=O)N(Cc3ccc(Cl)cc3Cl)C1=C[C@H](C1CCCC1)O[C@@H]2C,/,/,77*,/,-16,-23,
Oc1ccccc1C=NNC(=S)NC1CC2C=CC1C2 (stereo not drawn),/,/,21*,5,24*,6,
C[C@H](CO)N1C[C@H](C)[C@H](CN(C)C(=O)Nc2ccc(F)cc2)Oc2ccc(NC(=O)Cc3ccccc3)cc2CC1=O,/,9,/,/,/,/,
Cc1ccc(C(C)C)c(OCc2n[nH]c(=S)o2)c1,6,/,3,1,/,/,
Cc1ccc(Nc2nnc(SCC(=O)Nc3ncc(S(=O)(=O)c4ccc([N+](=O)[O-])cc4)s3)s2)cc1,20,-18,20*,2,-30,4,
COc1ccccc1CNC(=O)C[C@@H]1CC[C@@H]2[C@H](COC[C@H](O)CN2Cc2cccc(-c3ccncc3)c2)O1,/,-2,/,/,/,/,
CN(C)c1ccc(C(=S)Nc2ccccc2)cc1,30,5,22*,-3,21*,3,
C/C=C/c1ccc([C@@H]2[C@@H](CO)N(C(C)=O)[C@H]2CN(CCC)C(C)=O)cc1,/,-11,/,/,/,/,
C#CC[N+](C)(C)CCCCCCCCCCCC,20,-1,23*,-2,-6,-33,
Cc1ccc(N2CCOCC2)c2c1C(=O)c1ccccc1C2=O,13,31,25*,-13,29*,-1,535nm interf DR=>122
C[C@H](CO)N1C[C@H](C)[C@H](CN(C)Cc2ccc(Oc3ccccc3)cc2)Oc2ccc(NS(=O)(=O)c3cn(C)cn3)cc2C1=O,/,-6,/,/,/,/,
CCCCOc1ccc(C(C)NC(=O)C2CCCN(S(=O)(=O)CCC)C2)cc1 (stereo not drawn),18,1,20*,-1,-4,-19,
SMILES,AI-2 QS modul,ARNT-TACC3 inh,sPLA2-III inh,Rin1 Abl inh,hGIII sPLA2 conf,BODIPY interf,others
COC(=O)[C@]12C[C@H](CC(=O)N3CCN(C(=O)C4CC4)CC3)C(=O)N(Cc3ccco3)C1=C[C@H](C(C)C)O[C@@H]2C1CC1,/,/,20*,/,-3,-20,
CCOC(=O)N1CCN(S(=O)(=O)c2ccc(F)c(C(=O)Nc3ccc(C(C)C)cc3)c2)CC1,15,-6,20*,-1,-19,-17,
O=C(O)CSCc1cn2cc(Cl)ccc2n1,7,-6,5,-1,/,/,
Cc1coc2c(C)c3oc(=O)c(CC(=O)N[C@@H](CC(C)C)C(=O)O)c(C)c3cc12,10,-7,-7,2,/,/,
CC(=O)OC1CC(n2ccc(NC(=O)c3ccccc3)nc2=O)OC1CO (stereo not drawn),14,0,6,4,/,/,
CC1(C)CC(N=C2C([N+](=O)[O-])=CC=C3C2=NC2(CCCCC2)N3O)CC(C)(C)N1,24,/,-10,-8,/,/,
O=C(CN1c2ccccc2Sc2ccccc21)NNC(=S)Nc1ccc(Cl)cc1,29,0,28*,-2,7,18*,
O=S(=O)(c1ccc(F)cc1)c1nc(-c2ccco2)oc1Nc1ccccc1,8,2,4,1,/,/,
CC(C)c1cc(C(=O)NNC(=S)NCc2ccco2)c(O)c(C(C)C)c1,18,-19,51*,-3,57*,4,535nm interf DR=>122
CN1CCC[C@@H]1CCNC(=O)c1cccc2c1C(=O)c1ccc(N3CCCC3)cc1S2(=O)=O,/,0,78*,-11,-21,-31,
COc1ccc(-n2c(SCC(=O)Nc3ccc(NC(C)=O)cc3)nc3ccccc3c2=O)cc1,1,-7,2,1,/,/,
CC(C)(C)c1cc(C(=O)N/N=C/c2ccccc2O)n(-c2ccccc2)n1,41,28,28*,-1,-4,-19,
CCCNC(=O)C[C@@H]1CC[C@@H]2[C@H](COC[C@H](O)CN2C(=O)Nc2cccc(Cl)c2)O1,/,-2,/,/,/,/,
CC(C)C(=O)Nc1ccc2c(c1)C(=O)N(C)[C@@H]1CC[C@H](CC(=O)O)O[C@H]1CO2,/,-10,/,/,/,/,
CCOc1ccc2c(c1)-c1c(ssc1=S)C(C)(C)N2C(=O)c1ccco1,15,3,21*,-4,36*,1,535nm interf DR=>122
COc1cccc(-c2nnc(NC(=O)CCS(=O)(=O)c3ccc(C)cc3)o2)c1,18,10,3,0,/,/,
CCOc1ccc2[nH]c3c(NCCN(CC)CC)ncnc3c2c1,-5,11,20*,2,2,-16,
CCOC(=O)c1c(CSC(=N)N)n(-c2ccccc2)c2cc(Br)c(OC(C)=O)cc12,27,28,44*,-2,35*,-19,535nm interf DR=>122
Oc1ccc(CNc2cccnc2)c2cccnc12,/,/,3,/,/,/,
NC(c1csc(Nc2nncc3ccccc23)n1)c1ccccc1Cl (stereo not drawn),/,/,15,-4,/,/,
CCCNC(=S)N(Cc1ccccc1)Cc1nc2ccccc2c(=O)[nH]1,17,0,22*,1,-2,-11,
CCCn1c(O)c(N=NC(=O)c2ccco2)c2ccccc21,29,-2,21*,-4,-1,-6,
O=C(Nc1ccc(Cl)cc1)N[C@@H]1CC[C@@H](CCn2cc(C3(O)CCCC3)nn2)O[C@@H]1CO,/,-7,/,/,/,/,
